Assay outcomes deposited in PubChem BioAssay by National Center for Advancing Translational Sciences (NCATS).
A selection: hits, their analogues and other compounds. The true share with any hit is near 12%.
PLK1 PBD inh = inhibitors of human PLK1 polo-box domain binding. Potency, µM, for the others: max response, negative = inhibition, hits mostly inhibitors. AID 720504. actives 2.8% (n = 360,000). P53350. Plk1 PBD binding of FITC phosphopeptide, fluorescence polarization; further: potency means the concentration at half of the fitted maximal effect; series mostly up to about 57 µM; on the % scale 0 is the no-effect control and ±100 the full control effect; nearly all actives have a fitted effect of over 65% in size
HP1b binding inh = inhibitors of HP1-beta chromodomain binding to methylated histone tails. P83916. AlphaScreen HP1-beta / biotin-H3K9me3 peptide binding. Potency, µM (highest dose often 114 µM), for the others: top-dose activity change, negative = inhibition, usual class: inhibitors. actives 0.56% (n = 390,000); further: potency means the concentration at half of the fitted maximal effect; nearly all actives have a fitted effect of over 70% in size
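HP1-beta protein (50 nM final) preincubated 30 min at room temperature with biotinylated H3(1-18)K9me3 peptide (50 nM) in PBS pH 7.4, 0.01% Tween-20, then compound added for 30 min. AlphaScreen streptavidin donor/nickel chelate acceptor beads (10 ug/mL final), 30 min dark, luminescence read.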
BAZ2B inh = BAZ2B (human) inhibition; AlphaScreen BAZ2B-H3K14Ac peptide displacement; Potency, µM (top dose mostly 114 µM), for inactives: top-dose activity change, negative = inhibition, usual class: inhibitors; actives 4.4% (n = 360,000); AID 504333; further: potency means the concentration at half of the fitted maximal effect; on the % scale 0 is the no-effect control and ±100 the full control effect; nearly all actives have a fitted effect of over 60% in size
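Inhibition is scored as reduced AlphaScreen emission. The BAZ2B/b-H3(5-23)K14Ac complex (50 nM each) in PBS pH 7.4, 0.01% Tween-20 meets compound (up to 110 uM) for 30 min at RT before bead addition.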
PI5P4K alpha inh = inhibitors of human PI5P4K alpha | P48426 | PI5P4Kalpha enzyme, ADP-Glo luminescence, 60 min; stronger effect = lower value | max response, % | actives 1.2% (n = 330,000) | AID 652105; active means max response of -50% or lower; inconclusive means between -30% and -50%; inactive means -30% or higher; further: value at the top dose of about 77 µM; on the % scale 0 is the no-effect control and ±100 the full control effect
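ADP-Glo luminescence end-point read after a 60 min room-temperature kinase reaction of PI5P4Kalpha plus substrate, initiated with ATP at 5 microM final. Buffer: 0.038 M HEPES pH 7.4, EGTA, 0.1% CHAPS, 5% DMSO.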
G9a inh = G9a (human) methyltransferase inhibition; actives 8.8% (n = 350,000); Q96KQ7; G9a H3K9 monomethylation, AlphaScreen, 2 h; Potency, µM (titrated, usually from 102 µM), for the others: at the top dose activity, negative = inhibition, usual class: inhibitors; further: potency means the concentration at half of the fitted maximal effect; on the % scale 0 is the no-effect control and ±100 the full control effect; nearly all actives have a fitted effect of over 75% in size
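Enzyme 20 nM + cpd, 15 min RT; add b-H3K9 pep 500 nM / SAM 20 uM; 2 h RT; anti-H3K9me1 Ab 0.5 ug/mL + SA donor / anti-rabbit acceptor beads 20 ug/mL each, 10 min; AlphaScreen read.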
JMJD2A Tudor inh = inhibitors of human JMJD2A Tudor domain; O75164; AlphaScreen JMJD2A-Tudor / H3K4me3 peptide binding; Potency, µM (titrated, usually from 114 µM), without a hit: at the top dose activity change, negative = inhibition, most hits filed as inhibitors; actives 4.4% (n = 390,000); further: potency means the concentration at half of the fitted maximal effect; on the % scale 0 is the no-effect control and ±100 the full control effect; nearly all actives have a fitted effect of over 50% in size
Target sequence (O75164 whole entry, looked up, the tested form may be a part): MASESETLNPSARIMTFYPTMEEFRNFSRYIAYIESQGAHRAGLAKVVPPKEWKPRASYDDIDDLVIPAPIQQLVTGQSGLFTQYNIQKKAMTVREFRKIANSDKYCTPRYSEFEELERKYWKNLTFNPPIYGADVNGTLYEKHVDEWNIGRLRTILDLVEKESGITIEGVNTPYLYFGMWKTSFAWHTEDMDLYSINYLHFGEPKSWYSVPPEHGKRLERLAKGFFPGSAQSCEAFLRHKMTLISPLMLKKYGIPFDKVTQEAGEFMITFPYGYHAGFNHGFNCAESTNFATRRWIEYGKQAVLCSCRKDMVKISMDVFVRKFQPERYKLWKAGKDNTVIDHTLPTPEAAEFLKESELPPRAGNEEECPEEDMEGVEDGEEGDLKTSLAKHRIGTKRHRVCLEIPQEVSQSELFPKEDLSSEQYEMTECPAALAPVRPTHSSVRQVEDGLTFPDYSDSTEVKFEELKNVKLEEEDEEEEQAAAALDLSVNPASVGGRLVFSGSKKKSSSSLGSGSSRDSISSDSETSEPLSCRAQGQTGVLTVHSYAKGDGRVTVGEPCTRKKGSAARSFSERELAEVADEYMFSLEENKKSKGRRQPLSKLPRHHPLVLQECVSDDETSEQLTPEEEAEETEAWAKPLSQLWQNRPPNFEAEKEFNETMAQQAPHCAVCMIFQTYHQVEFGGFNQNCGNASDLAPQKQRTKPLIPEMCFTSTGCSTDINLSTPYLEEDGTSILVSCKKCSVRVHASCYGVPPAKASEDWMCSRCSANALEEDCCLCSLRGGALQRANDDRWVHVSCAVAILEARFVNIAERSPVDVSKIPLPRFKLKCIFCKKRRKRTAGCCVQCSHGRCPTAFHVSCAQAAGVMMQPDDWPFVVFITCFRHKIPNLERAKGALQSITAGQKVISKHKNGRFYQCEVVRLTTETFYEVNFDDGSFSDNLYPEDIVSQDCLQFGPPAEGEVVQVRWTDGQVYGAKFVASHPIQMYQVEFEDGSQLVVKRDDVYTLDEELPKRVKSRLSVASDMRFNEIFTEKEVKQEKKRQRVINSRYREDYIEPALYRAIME
An asterisk follows results filed as active; [ ] = remark or other dose. Unless noted, the call rests on the fitted dose curve; in most records, active means well fitted curve in the direction sought with a large enough effect; inconclusive means small, poorly fitted or top-dose-only effect, or another doubt; inactive means no such curve, though single readings can be large; an effect the other way counts as inactive or inconclusive.

`COC(=O)C(NC(=O)c1ccccc1C(=O)O)c1ccc2ccccc2c1` (centres undefined) gave PLK1 PBD inh 2%, HP1b binding inh 60%, BAZ2B inh -17%, PI5P4K alpha inh -1, G9a inh 71µM* and JMJD2A Tudor inh -3%.
For Cn1c(=O)c2c(nc(N3CCOCC3)n2Cc2cccc(Br)c2)n(C)c1=O the results were HP1b binding inh 29%, BAZ2B inh -9%, G9a inh 6%[59 µM] and JMJD2A Tudor inh 0%.
For Cn1ncc2c(=S)[nH]c(=S)[nH]c21 the results were PLK1 PBD inh 27µM* and PI5P4K alpha inh -29.
For C#CCOCCOCCOCCNc1nc(N2CCN(C(=O)Cn3cc(CCO)nn3)CC2)nc(N2CCN(C(=O)[C@H]([C@@H](C)CC)n3cc(CCCN=C(N)N)nn3)CC2)n1 the results were PLK1 PBD inh 2%, HP1b binding inh 33%, PI5P4K alpha inh 1 and JMJD2A Tudor inh -14%.
Screening CC1CCC(C(C)C)C(OC(=O)C[n+]2cccc(C(N)=O)c2)C1 (centres undefined) returned PLK1 PBD inh 2.4µM*, HP1b binding inh -3%, BAZ2B inh -3%, PI5P4K alpha inh -75*, G9a inh 7%[59 µM] and JMJD2A Tudor inh inconclusive.
O=C(c1ccc(CS(=O)c2ccccc2Cl)o1)N1CCN(c2ccccc2F)CC1 (centres undefined) was read as HP1b binding inh 51%, BAZ2B inh -32%, G9a inh -1%[59 µM] and JMJD2A Tudor inh -8%.
For Cc1nc2nc(NC(=O)c3ccccc3F)[nH]n2c(=O)c1Cl the results were HP1b binding inh 25%, BAZ2B inh -9%, G9a inh -22%[59 µM] and JMJD2A Tudor inh -22%.
`CC(=O)/C(=N/Nc1ccccc1)Sc1nnc(C(O)c2ccccc2)n1-c1ccccc1` (centres undefined) gave PLK1 PBD inh 0%, HP1b binding inh 24%, BAZ2B inh inconclusive, PI5P4K alpha inh 8, G9a inh 45µM* and JMJD2A Tudor inh -24%.
For COc1cc(C(=S)N2CCOCC2)ccc1OS(=O)(=O)c1ccccc1[N+](=O)[O-] the results were PLK1 PBD inh 15µM*, HP1b binding inh inconclusive, BAZ2B inh -6%, PI5P4K alpha inh -5, G9a inh 13µM* and JMJD2A Tudor inh inconclusive.
For O=C(Cc1ccccc1)NCCS(=O)(=O)N1CCN(c2ccccc2)CC1 the results were PLK1 PBD inh 1%, HP1b binding inh 1%, BAZ2B inh 6%, PI5P4K alpha inh 4, G9a inh 50µM* and JMJD2A Tudor inh -19%.
Screening COc1ccc(N2CCN(C(=O)CCNS(=O)(=O)c3ccc(C)cc3)CC2)cc1 returned PLK1 PBD inh 0%, HP1b binding inh 30%, BAZ2B inh -33%, PI5P4K alpha inh -10, G9a inh 50µM* and JMJD2A Tudor inh -19%.
`Cc1cccc(C(=O)NCC(=O)OCC(=O)c2ccc3ccccc3c2)c1` gave HP1b binding inh 21%[57 µM] and JMJD2A Tudor inh -16%[57.1 µM].
`Cc1ccc(N(CC(=O)Nc2ccc(Br)cc2)S(=O)(=O)c2cccs2)cc1` gave HP1b binding inh 36%, G9a inh 8%[59 µM] and JMJD2A Tudor inh -3%.
For Cc1cccc(OCCCN2CCCCCC2)c1 the results were PLK1 PBD inh 0%, HP1b binding inh inconclusive, BAZ2B inh 79µM*, G9a inh 6.3µM* and JMJD2A Tudor inh 7.9µM*.
Screening CCNC(=S)NNC(=O)Nc1ccccc1 returned PLK1 PBD inh -6%, HP1b binding inh inconclusive, BAZ2B inh 6%, G9a inh 3.2µM* and JMJD2A Tudor inh 32µM*.
`Cc1ccc(S(=O)(=O)N2CCN(CC(=O)N/N=C\c3ccc(O)c(O)c3)CC2)cc1` gave PLK1 PBD inh 1%, HP1b binding inh 30%, BAZ2B inh -24%, PI5P4K alpha inh 1, G9a inh 40µM* and JMJD2A Tudor inh -13%.
Cc1ccc(CN(Cc2ccco2)C(=O)COc2ccc(Cl)cc2)o1 was read as HP1b binding inh -9%, BAZ2B inh 12%, G9a inh -4%[59 µM] and JMJD2A Tudor inh -33%.
O=C(COc1ccccc1F)Nc1ccc(S(=O)(=O)Nc2nccs2)cc1 was read as PLK1 PBD inh -21%, HP1b binding inh 26%, BAZ2B inh -18%, PI5P4K alpha inh -2, G9a inh 16% and JMJD2A Tudor inh -12%.
CN(C)C(=S)Nn1c(-c2ccccc2)nc2ccccc2c1=O was read as PLK1 PBD inh -10%, HP1b binding inh 26%[57 µM], BAZ2B inh -2%, PI5P4K alpha inh 1, G9a inh 0%[59 µM] and JMJD2A Tudor inh -6%.
COc1ccc(NC(=O)c2ccc3c(=O)n4nc(Nc5cc(C)ccc5C)sc4nc3c2)cc1 was read as HP1b binding inh 43%, BAZ2B inh -9%, G9a inh 7%[59 µM] and JMJD2A Tudor inh -16%.
Screening CCOc1ccc(N2C(=O)/C(=C/c3ccco3)N(C)C2=S)cc1 returned PLK1 PBD inh -8%, HP1b binding inh 4%, BAZ2B inh -6%, PI5P4K alpha inh -2, G9a inh 10µM* and JMJD2A Tudor inh -28%.
For CCN(CC)C(=O)COc1ccc(-c2nnc(Nc3ccc(OC)c(C(=O)NC)c3)c3ccccc23)cc1 the results were PLK1 PBD inh -3%, HP1b binding inh 10%, BAZ2B inh 0%, PI5P4K alpha inh 3, G9a inh -3%[59 µM] and JMJD2A Tudor inh -6%.
Screening O=S(=O)(c1ccccc1)N1N=C(c2ccc(Cl)cc2)CC1c1ccco1 (centres undefined) returned PLK1 PBD inh -1%, HP1b binding inh 16%, BAZ2B inh 0%, PI5P4K alpha inh 6, G9a inh 45µM* and JMJD2A Tudor inh -26%.
COc1ccc(Cc2noc(CN(C)CC(O)c3ccccc3)n2)cc1OC (centres undefined) was read as PLK1 PBD inh -7%, HP1b binding inh 40%, BAZ2B inh -1%, PI5P4K alpha inh 5 and JMJD2A Tudor inh -11%.
Screening Cc1ccc(CS(=O)(=O)c2ncc(Cl)c(C(=O)Nc3nnc(C(C)C)s3)n2)cc1 returned PLK1 PBD inh inconclusive, HP1b binding inh 33%[57 µM], BAZ2B inh -13%, PI5P4K alpha inh -26, G9a inh 45µM* and JMJD2A Tudor inh inconclusive.
Screening CCN1C(=O)/C(=C\c2nc3ccccc3c(=O)n2CC)c2ccccc21 returned PLK1 PBD inh -17%, HP1b binding inh inconclusive, BAZ2B inh 45µM*, PI5P4K alpha inh 2, G9a inh 63µM* and JMJD2A Tudor inh 16µM*.
`Cc1cc(C)c(Nc2n[nH]c(=S)s2)cc1C` gave PLK1 PBD inh 27µM* and PI5P4K alpha inh -90*.
